Data reported in PubChem BioAssay (Tox21).
Records with an inconclusive call do not appear. Active and inactive are the calls of the source. Unless noted, calls follow the shape of the full dose curve.

Tests used:
[1] = Nuclear factor erythroid 2-related factor 2/antioxidant responsive element (Nrf2/ARE) small molecule agonists: qHTS cell viability counter screen in human keratinocytes (AID 1919968; active = well fitted curve in the direction sought with a large enough effect in the repeat runs; an effect the other way counts as inactive or inconclusive; also: nearly all actives have a fitted effect of over 55% in size; also: potency is read from the fitted curve at half-maximal effect)
Procedure, shortened: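 CellTiter-Fluor fluorescence, read 1 h after reagent, gave viability in the same wells as the ARE-luciferase assay. KeratinoSens cells (1,500/well) had 23 h compound exposure at 37 C/5% CO2 following 5 h plating.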

[2] = Nuclear factor erythroid 2-related factor 2/antioxidant responsive element (Nrf2/ARE) small molecule agonists: luciferase reporter gene qHTS assay in human keratinocytes (AID 1919969); also: nearly all actives have a fitted effect of over 35% in size; also: potency is read from the fitted curve at half-maximal effect
[3] = biological target: Gonadotropin-releasing hormone receptor (Homo sapiens) (UniProt P30968); test: Human gonadotropin-releasing hormone receptor (GnRHR) small molecule agonists, calcium flux assay in GnRHR-HEK293 cells (AID 1920063); also: nearly all actives have a fitted effect of over 35% in size
Sequence of Gonadotropin-releasing hormone receptor (Homo sapiens) (P30968 whole entry, looked up): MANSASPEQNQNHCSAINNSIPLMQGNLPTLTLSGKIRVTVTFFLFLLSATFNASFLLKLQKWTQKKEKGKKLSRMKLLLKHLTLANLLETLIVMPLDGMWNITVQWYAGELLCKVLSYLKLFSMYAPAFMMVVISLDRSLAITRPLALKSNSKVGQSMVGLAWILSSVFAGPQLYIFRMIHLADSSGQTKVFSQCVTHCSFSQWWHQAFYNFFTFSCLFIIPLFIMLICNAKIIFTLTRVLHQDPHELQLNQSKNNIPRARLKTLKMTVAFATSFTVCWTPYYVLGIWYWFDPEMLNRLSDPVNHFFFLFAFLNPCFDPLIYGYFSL
Procedure, shortened: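 Agonist mode: compounds at 15 concentrations, in triplicate, went onto calcium dye-loaded GnRHR-HEK293 cells. Intracellular calcium was then followed as 480/540 nm fluorescence at 1 s intervals over 3 min.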

[4] = biological target: KiSS-1 receptor (Homo sapiens) (UniProt Q969F8); test: Human kisspeptin (KISS1R) small molecule agonists, calcium flux assay in KISS1R-HEK293 cells (AID 1920064; active = well fitted curve in the direction sought with a large enough effect in the repeat runs; an effect the other way counts as inactive or inconclusive)
Sequence of KiSS-1 receptor (Homo sapiens) (Q969F8 whole entry, looked up): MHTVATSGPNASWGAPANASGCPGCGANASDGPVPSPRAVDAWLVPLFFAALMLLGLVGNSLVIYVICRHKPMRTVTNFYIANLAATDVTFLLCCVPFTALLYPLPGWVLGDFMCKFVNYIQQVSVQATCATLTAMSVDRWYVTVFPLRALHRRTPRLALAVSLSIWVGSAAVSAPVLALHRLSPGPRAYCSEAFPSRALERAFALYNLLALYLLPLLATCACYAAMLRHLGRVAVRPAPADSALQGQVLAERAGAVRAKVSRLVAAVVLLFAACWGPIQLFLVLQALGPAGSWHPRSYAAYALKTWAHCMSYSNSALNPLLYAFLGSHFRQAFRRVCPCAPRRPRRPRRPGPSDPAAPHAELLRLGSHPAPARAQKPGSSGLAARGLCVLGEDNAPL
Procedure, shortened: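 Agonist mode: intracellular calcium rise tracked at 1 s intervals over 3 min (480/540 nm) immediately after compound addition to dye-loaded KISS1R-HEK293 stable cells. Each compound tested at 15 concentrations in triplicate.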

[5] = G protein-coupled receptor (GPCR) small molecule agonists, calcium flux assay: HEK293 wild type cell line counter screen (AID 1920065)
Procedure, shortened: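 Calcium flux counter screen: compound added in agonist mode at 15 concentrations in triplicate to dye-loaded parental HEK293 cells. Fluorescence (480/540) read kinetically for 3 min; ATP served as positive control.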

[6] = p53 small molecule agonists, cell-based qHTS assay with human liver microsomes (AID 1963577);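 also: p53 response element beta-lactamase reporter cells with liver microsomes plus NADPH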
Procedure, shortened: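 With metabolic activation: human liver microsomes (0.5 mg/mL final) plus NADPH (0.5 mg/mL final) added alongside compounds to p53RE-bla cells; 16 h 37 C exposure; beta-lactamase read by LiveBLAzer fluorescence.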

[7] = p53 small molecule agonists, cell-based qHTS assay with rat liver microsomes (AID 1963578)
Procedure, shortened: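 Metabolic activation by rat liver microsomes and NADPH, each 0.5 mg/mL final, added right after compounds to p53RE-bla reporter cells (4,000/well, plated 5 h earlier). 16 h at 37 C, then LiveBLAzer substrate for 2 h at room temperature in the dark; fluorescence read-out.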

[8] = p53 small molecule agonists, cell-based qHTS assay with human liver microsomes: qHTS cell viability counter screen (AID 1963579); also: nearly all actives have a fitted effect of over 45% in size
Procedure, shortened: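 Metabolic activation used human liver microsomes and NADPH, both 0.5 mg/mL final, over 16 hours at 37 C on p53RE-bla cells (4,000/well). Cytotoxicity measured by CellTiter-Glo luminescence, 30 min at room temperature.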

[9] = p53 small molecule agonists, cell-based qHTS assay: qHTS cell viability counter screen (AID 1963581); also: nearly all actives have a fitted effect of over 45% in size
Procedure, shortened: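 Counter screen read by CellTiter-Glo luminescence (ATP content, 30 min at room temperature), run in the same wells as the beta-lactamase reporter read. HCT-116 p53RE-bla cells saw compounds for 16 h at 37 C.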

[10] = biological target: 5-hydroxytryptamine receptor 2A (Homo sapiens) (UniProt P28223); test: 5-hydroxytryptamine receptor 2A (HTR2A) small molecule antagonists, cell-based qHTS assay (AID 1963586); also: nearly all actives have a fitted effect of over 45% in size; also: potency is read from the fitted curve at half-maximal effect
Sequence of 5-hydroxytryptamine receptor 2A (Homo sapiens) (P28223 whole entry, looked up): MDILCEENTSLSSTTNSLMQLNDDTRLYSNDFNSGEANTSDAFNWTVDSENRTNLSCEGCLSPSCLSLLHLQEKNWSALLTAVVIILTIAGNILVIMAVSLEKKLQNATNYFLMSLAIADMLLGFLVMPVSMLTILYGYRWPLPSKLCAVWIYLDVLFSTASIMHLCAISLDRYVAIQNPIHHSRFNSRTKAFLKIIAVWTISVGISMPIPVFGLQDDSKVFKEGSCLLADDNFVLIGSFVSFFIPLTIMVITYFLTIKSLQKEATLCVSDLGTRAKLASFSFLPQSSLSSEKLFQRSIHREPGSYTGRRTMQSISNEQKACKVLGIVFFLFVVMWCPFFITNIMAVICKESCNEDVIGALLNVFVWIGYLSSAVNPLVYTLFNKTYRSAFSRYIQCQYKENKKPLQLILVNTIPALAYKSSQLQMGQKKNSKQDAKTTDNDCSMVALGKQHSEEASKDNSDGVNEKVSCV
Procedure, shortened: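 CHO cells stably expressing human HTR2A were plated for 18 h at 37 C, then loaded with calcium dye for 1 h. Compounds were preincubated 5 min at room temperature before DOI (4 nM solution) was added. Kinetic fluorescence was read for 3 min.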

[11] = biological target: Muscarinic acetylcholine receptor M1 (Homo sapiens) (UniProt P11229); test: Cholinergic receptor muscarinic 1 (CHRM1) small molecule antagonists, cell-based qHTS assay (AID 1963588); also: nearly all actives have a fitted effect of over 40% in size
Sequence of Muscarinic acetylcholine receptor M1 (Homo sapiens) (P11229 whole entry, looked up): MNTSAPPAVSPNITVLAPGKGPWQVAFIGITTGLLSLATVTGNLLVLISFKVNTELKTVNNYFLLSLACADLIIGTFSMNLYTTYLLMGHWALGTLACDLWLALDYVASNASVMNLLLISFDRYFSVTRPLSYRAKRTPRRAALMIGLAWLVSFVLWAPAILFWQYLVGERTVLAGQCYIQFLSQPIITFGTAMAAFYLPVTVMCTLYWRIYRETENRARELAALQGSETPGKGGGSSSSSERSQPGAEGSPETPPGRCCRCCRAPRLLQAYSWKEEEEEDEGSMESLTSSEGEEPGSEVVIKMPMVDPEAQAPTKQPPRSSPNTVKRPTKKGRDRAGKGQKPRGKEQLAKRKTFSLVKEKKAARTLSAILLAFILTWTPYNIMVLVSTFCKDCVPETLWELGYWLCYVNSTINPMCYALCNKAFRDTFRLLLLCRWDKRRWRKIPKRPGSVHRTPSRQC
Procedure, shortened: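 Compounds were tested at 15 concentrations in three independent runs. Dye-loaded CHRM1-CHO cells were exposed 5 min at room temperature before stimulation by acetylcholine added at 50nM. Intracellular calcium was read kinetically on FDSS for 3 min.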

[12] = biological target: Muscarinic acetylcholine receptor M1 (Homo sapiens) (UniProt P11229); test: Cholinergic receptor muscarinic 1 (CHRM1) small molecule agonists, cell-based qHTS assay (AID 1963589); also: nearly all actives have a fitted effect of over 35% in size
Procedure, shortened: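 Agonist-mode calcium-flux screen: compounds at 15 concentrations, three independent runs, were pin-transferred onto dye-loaded human CHRM1-CHO cells. Fluorescence was then recorded kinetically every second over minutes.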

[13] = cAMP Responsive Elements (CRE) small molecule agonists, cell-based qHTS assay (AID 1963590)
Procedure, shortened: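 Agonist mode: compound added to CRE-bla HEK 293T cells (2,000/well, 18 h after plating) for 3 h at 37 C/5% CO2. Reporter activity detected via FRET beta-lactamase substrate, 2 h room-temperature loading.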

[14] = cAMP Responsive Elements (CRE) small molecule antagonists, cell-based qHTS assay (AID 1963591; active = well fitted inhibition curve with a large enough effect in the signal ratio in the repeat runs, not every such curve was filed as active; the % refers to the signal ratio)
Procedure, shortened: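 Antagonist mode: compounds are added alongside the adenylyl cyclase activator NKH477 (0.25 uM final) to CRE-bla HEK293T cells for 3 h. LiveBLAzer FRET substrate, 2 h at room temperature, reports bla expression.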

[15] = biological target: Beta-2 adrenergic receptor (Homo sapiens) (UniProt P07550); test: Adrenergic beta2 receptor (ADRB2) small molecule antagonists, cell-based qHTS assay (AID 1963592); also: nearly all actives have a fitted effect of over 50% in size; also: potency is read from the fitted curve at half-maximal effect
Sequence of Beta-2 adrenergic receptor (Homo sapiens) (P07550 whole entry, looked up): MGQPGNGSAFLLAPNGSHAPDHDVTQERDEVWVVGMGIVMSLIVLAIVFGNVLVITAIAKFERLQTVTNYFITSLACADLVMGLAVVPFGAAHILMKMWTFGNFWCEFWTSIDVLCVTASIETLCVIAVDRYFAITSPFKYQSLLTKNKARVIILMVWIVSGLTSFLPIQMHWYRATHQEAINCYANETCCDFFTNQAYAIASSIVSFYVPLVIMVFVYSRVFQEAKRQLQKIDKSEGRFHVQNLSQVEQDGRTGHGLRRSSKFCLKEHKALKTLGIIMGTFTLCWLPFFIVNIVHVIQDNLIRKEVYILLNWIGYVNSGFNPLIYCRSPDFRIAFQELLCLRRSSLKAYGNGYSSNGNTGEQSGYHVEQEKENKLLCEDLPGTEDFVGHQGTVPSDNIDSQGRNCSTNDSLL
Procedure, shortened: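 Assay format: CHO-ADRB2 cells, 18-20hr seeding at 37C/5% CO2, then compound plus 1nM isoproterenol agonist mix for 0.5hr RT. Homogeneous time-resolved fluorescence cAMP detection after 1hr, expressed as 665/615 nm ratio.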

[16] = biological target: Beta-2 adrenergic receptor (Homo sapiens) (UniProt P07550); test: Adrenergic beta2 receptor (ADRB2) small molecule agonists, cell-based qHTS assay (AID 1963593);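 also: CHO cells stably overexpressing human ADRB2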
Procedure, shortened: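 CHO cells stably over-expressing ADRB2 were plated overnight at 37C, then dosed with compounds plus a stimulation mix containing 100uM IBMX and 25uM Ro-20-1724 for 0.5hr at room temperature. cAMP was measured by HTRF competition, 1hr.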

[17] = biological target: D(2) dopamine receptor (Homo sapiens) (UniProt P14416); test: Dopamine D2 receptor (DRD2) small molecule agonists, cell-based qHTS assay (AID 1963594); also: nearly all actives have a fitted effect of over 35% in size
Sequence of D(2) dopamine receptor (Homo sapiens) (P14416 whole entry, looked up): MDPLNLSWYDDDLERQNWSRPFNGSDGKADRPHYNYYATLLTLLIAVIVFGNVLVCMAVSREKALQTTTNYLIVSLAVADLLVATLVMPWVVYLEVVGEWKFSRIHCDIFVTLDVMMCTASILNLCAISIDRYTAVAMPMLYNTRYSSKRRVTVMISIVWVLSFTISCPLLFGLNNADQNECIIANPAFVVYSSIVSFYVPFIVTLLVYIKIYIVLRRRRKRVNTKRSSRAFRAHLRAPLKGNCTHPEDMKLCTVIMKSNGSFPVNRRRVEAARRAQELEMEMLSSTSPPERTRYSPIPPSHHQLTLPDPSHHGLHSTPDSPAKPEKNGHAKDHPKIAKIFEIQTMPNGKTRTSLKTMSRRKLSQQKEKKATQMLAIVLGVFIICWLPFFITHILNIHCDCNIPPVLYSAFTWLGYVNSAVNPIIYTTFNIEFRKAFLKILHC
Procedure, shortened: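 HEK293 cells stably expressing human DRD2, pre-treated with PDE inhibitor Ro20-1724 (0.1 mM final) and compound 10 min at room temperature, then stimulated with NKH477 (200nM […]) for 30 min. cAMP read by HTRF (665/620 nm).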

[18] = biological target: D(2) dopamine receptor (Homo sapiens) (UniProt P14416); test: Dopamine D2 receptor (DRD2) small molecule antagonists, cell-based qHTS assay (AID 1963595; active = well fitted inhibition curve with a large enough effect in the signal ratio in the repeat runs, with a control signal flat; the % refers to the signal ratio)
Procedure, shortened: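 HEK293 cells stably expressing DRD2, preincubated with 0.1 mM Ro20-1724 and compounds 10 min, were stimulated with 200 nM NKH477 plus 12 nM quinpirole for 30 min at room temperature; cAMP measured by HTRF (665/620 nm).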

[19] = p53 small molecule agonists, cell-based qHTS assay (AID 1963582; active = well fitted activation curve with a large enough effect in the signal ratio in the repeat runs, not every such curve was filed as active; the % refers to the signal ratio)
Procedure, shortened: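 Read-out is beta-lactamase FRET fluorescence after 2 h at room temperature with LiveBLAzer B/G substrate. p53 response element-bla cells were treated 16 h at 37 C with compounds in DMSO, added 5 h after seeding.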

[20] = biological target: 5-hydroxytryptamine receptor 2A (Homo sapiens) (UniProt P28223); test: 5-hydroxytryptamine receptor 2A (HTR2A) small molecule agonists, cell-based qHTS assay (AID 1963587); also: nearly all actives have a fitted effect of over 30% in size
Procedure, shortened: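 CHO cells stably expressing human HTR2A, plated 18 h, loaded with calcium dye 1 h at 37 C. Agonist mode: compounds added and intracellular calcium fluorescence recorded kinetically for 2 min at 1 sec intervals.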

Measured: Potency

C=C1CC[C@H]2O[C@]2(C)CC[C@@H]2[C@@H]1CC2(C)C
inactive: [1] | [2] | [3] | [4] | [5] | [6] | [7] | [8] | [9] | [10] | [11] | [12] | [13] | [14] | [15] | [16] | [17] | [18]

O=C(NCCN1CCOCC1)c1ccc(Cl)cc1
inactive: [1] | [2] | [3] | [4] | [5] | [6] | [7] | [8] | [9] | [19] | [13] | [14] | [15] | [16] | [17] | [18]

COc1ccccc1NC(=O)c1cc2ccccc2cc1O
active: [2] 61.1 µM | [10] 21.1 µM | [15] 54.5 µM
inactive: [1] | [3] | [4] | [5] | [6] | [7] | [8] | [9] | [20] | [11] | [12] | [17] | [18]

CCCCCCC1CCCC(=O)O1 (stereo not drawn)
inactive: [1] | [2] | [3] | [4] | [5] | [6] | [7] | [8] | [9] | [10] | [20] | [11] | [12] | [15] | [17] | [18]

O=S(=O)(Cl)c1c(Cl)cccc1Cl
inactive: [1] | [2] | [3] | [4] | [5] | [6] | [7] | [8] | [9] | [20] | [11] | [12] | [13] | [14] | [15] | [17] | [18]

CCNS(=O)(=O)c1ccc(C)cc1
inactive: [1] | [2] | [3] | [4] | [5] | [6] | [7] | [8] | [19] | [10] | [20] | [11] | [12] | [15] | [17]

CC(C)(C)NCC(O)COc1cccc2c1C[C@H](O)[C@H](O)C2 (stereo partly drawn)
inactive: [1] | [2] | [3] | [4] | [5] | [6] | [7] | [8] | [9] | [19] | [13] | [14] | [18]

CCCCCCCCCC(=O)N(C)C
inactive: [1] | [3] | [4] | [5] | [6] | [7] | [9] | [19] | [10] | [20] | [11] | [12] | [13] | [14] | [15] | [17] | [18]
active: [2] 43.9 µM

Cc1c(C)c2c(c(C)c1OC(=O)CCC(=O)O)CC[C@@](C)(CCC[C@H](C)CCC[C@H](C)CCCC(C)C)O2
inactive: [1] | [2] | [3] | [4] | [5] | [6] | [7] | [9] | [19] | [10] | [20] | [11] | [12] | [13] | [14] | [15] | [17] | [18]

CCC(C)C(=O)OC (stereo not drawn)
inactive: [1] | [2] | [3] | [4] | [5] | [6] | [7] | [9] | [19] | [10] | [20] | [11] | [12] | [14] | [15] | [17] | [18]

O=c1cccccc1O
inactive: [3] | [4] | [5] | [6] | [7] | [8] | [19] | [20] | [11] | [13] | [14] | [15] | [18]
active: [1] 44.1 µM | [2] 24.8 µM

O=C(O)c1cc(C(=O)O)c(C(=O)O)cc1C(=O)O
inactive: [1] | [2] | [3] | [4] | [5] | [6] | [7] | [9] | [19] | [10] | [20] | [11] | [12] | [13] | [14] | [15] | [16] | [18]

O=C(NS(=O)(=O)/C=C/c1ccccc1)c1ccc(F)cc1Cl
inactive: [1] | [3] | [4] | [5] | [6] | [7] | [8] | [10] | [20] | [11] | [12] | [13] | [15] | [16] | [17] | [18]
active: [2] 27.3 µM

NCC(=O)CCC(=O)O
inactive: [1] | [2] | [3] | [4] | [5] | [6] | [7] | [9] | [19] | [10] | [20] | [11] | [12] | [13] | [15] | [16] | [17] | [18]

COc1ccc([C@@H]2Sc3ccccc3NC(=O)[C@@H]2O)cc1
inactive: [1] | [2] | [3] | [4] | [5] | [6] | [7] | [8] | [19] | [20] | [11] | [12] | [13] | [15] | [17] | [18]

COc1cc2c(N3CCN(C(=O)Nc4ccc(OC(C)C)cc4)CC3)ncnc2cc1OCCCN1CCCCC1
inactive: [2] | [3] | [4] | [5] | [6] | [7] | [9] | [19] | [10] | [20] | [11] | [12] | [15] | [17]
active: [1] 23.7 µM
